# Data from the supplement of paper PMC9023506.
# Counter-ions that a name gives are not always drawn.
# System: Danio rerio larvae (5 dpf)
# Assay: activity during first hour (no stimuli), difference vs DMSO (percentage points (treated minus DMSO)); higher = more of the behaviour than the DMSO vehicle control
# Details: 10 µM; exposure time: 3 h pre-incubation + 3 h imaging
# Protocol: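 5-dpf wild-type zebrafish larvae were imaged in 96-well plates. They were treated with 190 Tocris FDA-approved drugs at 10 µM (1 µl/ml DMSO) for 3 h before and 3 h during imaging at 28.5 °C, 48 larvae per drug. Automated image analysis gave % time moving and optomotor responses. Values are drug group mean minus DMSO vehicle mean (n=844), in percentage points, for 10 behaviours.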
row,Compound,activity during first hour
1,CC[C@H]1OC(=O)[C@H](C)[C@@H](O[C@H]2C[C@@](C)(OC)[C@@H](O)[C@H](C)O2)[C@H](C)[C@@H](O[C@@H]2O[C@H](C)C[C@H](N(C)C)[C@H]2O)[C@](C)(O)C[C@@H](C)CN(C)[C@H](C)[C@@H](O)[C@]1(C)O [Azithromycin],-12.2
2,Brc1c(NC2=NCCN2)ccc2nccnc12,-17
3,CC(=O)Oc1cc2c(s1)CCN(C(C(=O)C1CC1)c1ccccc1F)C2 (stereo not given) [Prasugrel],-1.24
4,COc1ccc(C[C@@H](C)NC[C@H](O)c2ccc(O)c(NC=O)c2)cc1 [Arformoterol tartrate],45.9
5,CC(C)(C(=O)c1cccnc1)c1cccnc1 [Metyrapone],-5.92
6,Nc1ncn([C@@H]2O[C@H](CO)[C@@H](O)[C@H]2O)c(=O)n1 [5-Azacytidine],4.78
7,CC[C@H](C)C(=O)O[C@H]1C[C@@H](C)C=C2C=C[C@H](C)[C@H](CC[C@@H]3C[C@@H](O)CC(=O)O3)[C@H]21 [Lovastatin],-0.394
8,C[C@]12CCC(=O)C=C1CC[C@@H]1[C@@H]2[C@@H](O)C[C@@]2(C)[C@H]1CC[C@]2(O)C(=O)CO [Hydrocortisone],3.43
9,CCOC(=O)[C@H](CCc1ccccc1)N[C@H]1CCc2ccccc2N(CC(=O)O)C1=O [Benazepril hydrochloride],1.65
10,CCOc1cc(CC(=O)N[C@@H](CC(C)C)c2ccccc2N2CCCCC2)ccc1C(=O)O [Repaglinide],5.41
11,C#C[C@]1(O)CC[C@H]2[C@@H]3CCC4=CC(=O)CC[C@@H]4[C@H]3CC[C@@]21CC [Levonorgestrel],-8.15
12,Cn1cnc([N+](=O)[O-])c1Sc1ncnc2[nH]cnc12 [Azathioprine],7.36
13,CC(=O)Nc1ccc(O)cc1 [Acetaminophen],5.63
14,C=CC(=O)N1CCC[C@@H](n2nc(-c3ccc(Oc4ccccc4)cc3)c3c(N)ncnc32)C1 [Ibrutinib],-6.62
15,CCOC(=O)C1=C(COCCN)NC(C)=C(C(=O)OC)C1c1ccccc1Cl (stereo not given) [Amlodipine besylate],2.38
16,Nc1ncn([C@H]2C[C@H](O)[C@@H](CO)O2)c(=O)n1 [Decitabine],0.325
17,Nc1nc(NC2CC2)c2ncn([C@H]3C=C[C@@H](CO)C3)c2n1 [Abacavir hemisulfate],8.55
18,COc1c(C)c2c(c(O)c1C/C=C(\C)CCC(=O)OCCN1CCOCC1)C(=O)OC2 [Mycophenolate mofetil],-1.93
19,CN1CC[C@@H](NC(=O)Nc2ccc(C#N)cc2)C[C@@H]1c1nc2ccccc2[nH]1,-8.92
20,COCCCOc1cc(C[C@@H](C[C@H](N)[C@@H](O)C[C@H](C(=O)NCC(C)(C)C(N)=O)C(C)C)C(C)C)ccc1OC [Aliskiren hemifumarate],-4.92

row,Compound,activity during first hour
1,NC(=O)OCC(COC(N)=O)c1ccccc1 [Felbamate],-2.12
2,CC(C)(C(=O)O)c1ccc(C(O)CCCN2CCC(C(O)(c3ccccc3)c3ccccc3)CC2)cc1 (stereo not given) [Fexofenadine hydrochloride],5.4
3,CC1=Nc2ccc(Cl)cc2S(=O)(=O)N1 [Diazoxide],6.7
4,CCN(CC)CCNC(=O)c1c(C)[nH]c(/C=C2\C(=O)Nc3ccc(F)cc32)c1C [Sunitinib malate],-14.4
5,COc1ccccc1OCC(O)CN1CCN(CC(=O)Nc2c(C)cccc2C)CC1 (stereo not given) [Ranolazine dihydrochloride],10.4
6,COc1cccc2c1C(=O)c1c(O)c3c(c(O)c1C2=O)C[C@@](O)(C(=O)CO)C[C@@H]3O[C@H]1C[C@H](N)[C@H](O)[C@H](C)O1 [Doxorubicin hydrochloride],-5.82
7,CN[C@H]1CC[C@@H](c2ccc(Cl)c(Cl)c2)c2ccccc21 [Sertraline hydrochloride],-24.2
8,CC(C)COCC(CN(Cc1ccccc1)c1ccccc1)N1CCCC1 (stereo not given) [Bepridil hydrochloride],0.257
9,CC(C)c1nc(N(C)S(C)(=O)=O)nc(-c2ccc(F)cc2)c1/C=C/[C@@H](O)C[C@@H](O)CC(=O)O [Rosuvastatin calcium],3.37
10,CCOc1nc2cccc(C(=O)O)c2n1Cc1ccc(-c2ccccc2-c2nnn[nH]2)cc1 [Candesartan],4.62
11,Cc1ccc(O)c([C@H](CCN(C(C)C)C(C)C)c2ccccc2)c1 [Tolterodine L-tartrate],1.86
12,CNC(=O)c1ccccc1Sc1ccc2c(/C=C/c3ccccn3)n[nH]c2c1 [Axitinib],-2.72
13,CC(C)(C#N)c1cc(Cn2cncn2)cc(C(C)(C)C#N)c1 [Anastrozole],3.37
14,OCCN(CCO)c1nc(N2CCCCC2)c2nc(N(CCO)CCO)nc(N3CCCCC3)c2n1 [Dipyridamole],-0.789
15,COC(=O)C1=C(C)NC(C)=C(C(=O)OC(C)C)C1c1cccc2nonc12 (stereo not given) [Isradipine],0.0385
16,CN(C)CCc1c[nH]c2ccc(C[C@H]3COC(=O)N3)cc12 [Zolmitriptan],7.82
17,CC/C(=C(\c1ccccc1)c1ccc(OCCN(C)C)cc1)c1ccccc1 [Tamoxifen citrate],31.4
18,NS(=O)(=O)c1cc2c(cc1Cl)NC(C1CC3C=CC1C3)NS2(=O)=O (stereo not given) [Cyclothiazide],0.422
19,COc1ccc([C@@H]2Sc3ccccc3N(CCN(C)C)C(=O)[C@@H]2OC(C)=O)cc1 [Diltiazem hydrochloride],-3.56
20,Cc1ccc(-c2cc(C(F)(F)F)nn2-c2ccc(S(N)(=O)=O)cc2)cc1 [Celecoxib],-5.35
